# EphB4 ephrin blk: antagonists of human EphB4-ephrin-B2 interaction; P54760; EphB4 LBD / TNYL-RAW-Alexa532 peptide, fluorescence polarization; AID 720; inhibition, % at 7 µM; hit rate 0.15% among 97,000;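 active = inhibition above the screen-wide mean inhibition plus 3 SD, cut at about 15% in these data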;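 also: 0% = DMSO wells and 100% = excess unlabeled TNYL-RAW peptide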
# CYP2C9 inh: human CYP2C9 inhibition; P11712; inhibition, % at 5 µM; hit rate 20% among 96,000; CYP2C9 Supersomes, luciferin-H conversion, luminescence;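 active = blocking of liver enzyme CYP2C9 beyond about 50% at 5 µM, limit read from the data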
# CYP2C9 activ: CYP2C9 (human) activation. P11712. hit rate 1.4% among 96,000. AID 1024. recombinant CYP2C9, luciferin-H conversion, luminescence; active compounds read high; factor 1 = untreated enzyme, 0 = blocked. activation factor at 5 µM;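 active = activation factor of 2 or more for CYP2C9 at a 5 µM dose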;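 also: 0 = sulfaphenazole-blocked wells and 1 = vehicle-only wells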
# CYP2C19 inhib: human CYP2C19 inhibition. P33261. CYP2C19 Supersomes, luciferin-H EGE luminescence, 30 min. inhibition, % at 5 µM. hit rate 21% among 96,000. AID 778;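 active = CYP2C19 inhibition above a set limit at 5 µM in the primary screen, cut at about 50% in these data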;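 also: plate controls were negative control wells for no effect and 2.5 mM tranylcypromine positive control for full effect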
# Target sequence (P33261 whole entry, looked up): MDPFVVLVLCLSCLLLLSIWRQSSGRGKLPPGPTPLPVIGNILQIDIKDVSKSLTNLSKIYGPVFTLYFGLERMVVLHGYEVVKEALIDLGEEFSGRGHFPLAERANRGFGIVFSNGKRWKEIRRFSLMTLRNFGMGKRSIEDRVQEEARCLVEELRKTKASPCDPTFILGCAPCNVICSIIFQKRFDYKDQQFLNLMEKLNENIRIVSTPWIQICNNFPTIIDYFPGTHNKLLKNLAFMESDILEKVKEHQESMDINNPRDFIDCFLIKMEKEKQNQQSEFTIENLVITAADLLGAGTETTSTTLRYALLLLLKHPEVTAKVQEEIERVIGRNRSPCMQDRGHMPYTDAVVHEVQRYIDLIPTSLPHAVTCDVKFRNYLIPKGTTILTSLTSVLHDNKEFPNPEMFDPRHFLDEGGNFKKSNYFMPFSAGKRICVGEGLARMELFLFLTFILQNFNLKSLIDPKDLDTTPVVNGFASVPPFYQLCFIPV
# CYP2C19 activ: activators of human cytochrome P450 2C19. recombinant CYP2C19, luciferin-H EGE luminescence; active compounds read high; 0 = fully inhibited enzyme, 1 = untreated enzyme. AID 1025. P33261. activation factor at 5 µM. 96,000 tested, under 10 active;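 active = activation factor of at least 2 at 5 µM in the primary screen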;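 also: 0 = wells with 2.5 mM tranylcypromine and 1 = vehicle-only wells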
# * marks the source's active call; other numbers are inactive results; · = not tested or not shown. This is a sample that favours compounds with a hit; in the whole collection about 27% have one here.
SMILES,EphB4 ephrin blk,CYP2C9 inh,CYP2C9 activ,CYP2C19 inhib,CYP2C19 activ
C=CCN(CC=C)c1cnn(-c2nc3ccccc3[nH]2)c(=O)c1Cl,3,54*,0.5,56*,0.4
O=C(CN1C(=O)C2C3C=CC(C3)C2C1=O)Nc1ccc2c(c1)OCCO2 (stereo unspecified),-7,11,0.9,1,1
CCOC(=O)c1c(C)n(C)c2ccc(OCC(N)=O)cc12,-4,34,0.7,4,1
COc1ccc(C(=O)Nc2c(Cl)cc(Cl)cc2C(=O)NCc2ccco2)cc1,2,·,·,·,·
COc1ccc(NC(=S)NCc2ccco2)c(OC)c1,5,36,0.6,81*,0.2
Cc1ccc(NC(=O)c2cc(N3CCOCC3)nc3ccccc23)cc1,0,36,0.6,4,1
COc1ccc(-c2ccnc3nc(N4CCN(c5ccccc5)CC4)nn23)cc1,-2,61*,0.4,-11,1.1
Cc1ccc(OCC(=O)Nc2sc3c(c2C#N)CCC3)cc1C,-5,40,0.6,5,1
CC(CCc1ccco1)NC(=O)Cn1ncc2c1-c1ccccc1OC2 (stereo unspecified),-4,67*,0.3,80*,0.2
CCOc1ccc(-n2c(Cc3cc(=O)[nH]c(=O)[nH]3)nnc2SCC)cc1,-4,-6,1.1,-9,1.1
O=C(Nc1ccccc1C(F)(F)F)N1CCN(c2ccc3nnc(-c4ccc(F)cc4)n3n2)CC1,·,65*,0.3,23,0.8
COC(=O)c1ccc(/C=N/n2cnnc2)cc1,-6,29,0.7,47,0.5
CN(C)c1ccc(C(=O)n2nnc3ccccc32)cc1,-6,-12,1.1,-26,1.3
CC(=O)c1cc(C(=O)Nc2ccccc2C(=O)O)oc1C,·,54*,0.5,12,0.9
CCOC(=O)C1=C(C)NC(=O)CC1c1cc2c(cc1Br)OCO2 (stereo unspecified),·,90*,0.1,99*,0
O=C(CSc1ncn[nH]1)Nc1nc(-c2ccccc2)ns1,-4,79*,0.2,78*,0.2
Cc1ccccc1OCCn1cc(/C(N)=N/O)c2ccccc21,4,23,0.8,67*,0.3
Cc1ccc(C)c(N(CC(=O)NC2CCCCC2)C(=O)CCC(=O)Nc2ccccn2)c1,-5,80*,0.2,66*,0.3
Nc1nc(Cn2nnc(-c3ccccc3Cl)n2)nc(N2CCOCC2)n1,·,13,0.9,55*,0.4
CCOc1ccccc1OCCCCCc1c(C)n[nH]c1C,-5,19,0.8,77*,0.2
Cc1cc(C)n(-c2ncc(-c3ccccc3)nn2)n1,0,-15,1.2,12,0.9
CN(C)c1nc(N)nc(CSc2nnnn2-c2ccc(F)cc2)n1,8,36,0.6,76*,0.2
CCCC(=O)Nc1nc(-c2ccc3c(c2)OCCO3)cs1,2,86*,0.1,13,0.9
CCOC(=O)N1CCC(NC(=O)C2CCCN(Cc3nc(-c4cccc(Cl)c4)oc3C)C2)CC1 (stereo unspecified),2,54*,0.5,67*,0.3
CCOC(=O)n1c(=O)n(Cc2ccccc2Cl)c2ccccc21,-1,48,0.5,85*,0.2
SMILES,EphB4 ephrin blk,CYP2C9 inh,CYP2C9 activ,CYP2C19 inhib,CYP2C19 activ
CCc1cccc(NC(=O)c2snc3c(=O)[nH]cnc23)c1,7,10,0.9,9,0.9
Cc1cccc(C)c1OC(=O)CN(c1ccc(Cl)cc1)S(C)(=O)=O,8,15,0.8,-1,1
CCOC(=O)CN(C(=O)CSc1nnc(CNc2ccc(F)cc2)n1C)c1ccccc1,8,9,0.9,16,0.8
CN(C(=O)c1cccnc1)c1nnc(-c2cnccn2)s1,-8,0,1,-14,1.1
COc1ccc(C2CC(C(F)(F)F)n3ncc(C(=O)NCC4CCCO4)c3N2)cc1OC (stereo unspecified),3,15,0.9,5,1
COc1cc(Cl)cc(C#N)c1OCC(=O)O,10,-18,1.2,-5,1.1
CCOC(=O)C1CCN(c2c(NCCN3CCCCC3C)c(=O)c2=O)CC1 (stereo unspecified),·,-13,1.1,-12,1.1
COC(=O)c1sc2nc(N3CCCCC3)c3c(c2c1N)CCCC3,2,72*,0.3,37,0.6
Cc1ccc(S(=O)(=O)NCC(c2cccnc2)N(C)C)cc1 (stereo unspecified),0,7,0.9,61*,0.4
COc1cccc(NS(=O)(=O)c2ccc(S(=O)(=O)N3CCOCC3)cc2)c1,0,67*,0.3,93*,0.1
CCOC(=O)c1ccccc1NC(=O)CN(c1cccc(OC)c1)S(C)(=O)=O,·,95*,0.1,99*,0
CCc1ccc(S(=O)(=O)NCc2cn3ccsc3n2)s1,·,-1,1,47,0.5
Cc1ccc(C(=O)N(c2ccccc2)C2CC(C)N(C(=O)c3ccco3)c3ccccc32)cc1 (stereo unspecified),2,94*,0.1,52*,0.5
Cc1nn(-c2ccccc2)c2nc(N)c(C#N)c(-c3ccc(F)cc3)c12,6,84*,0.2,2,1
COC(=O)c1cc2sc(Cl)cc2n1CC(=O)Nc1ccc(OC)c(OC)c1OC,-3,9,0.9,27,0.7
COc1ccc(NC2=CC(=O)CC(C)(C)C2)cc1OC,-7,6,0.9,11,0.9
CCCCCOC(=O)c1cc(=O)[nH]c2ccccc12,0,-17,1.2,17,0.8
CC(C)c1ccc(-c2noc(C3CCCN(C(=O)c4ccc(F)cc4F)C3)n2)cc1 (stereo unspecified),1,90*,0.1,82*,0.2
Cc1nc2ncnn2c(C)c1CCC(=O)NCc1ccc2c(c1)OCO2,6,2,1,-4,1
Cn1c(=O)c2c(nc(N3CCc4ccccc4C3)n2Cc2ccc(Br)cc2)n(C)c1=O,-2,19,0.8,9,0.9
c1coc(-c2nn3c(Cn4nnc5ccccc54)nnc3s2)c1,10,45,0.5,76*,0.2
COc1ccc(C)cc1NC(=O)NCCC1=CCCCC1,-6,2,1,83*,0.2
COc1ccc(Nc2nnc(Cc3ccccc3)c(=O)[nH]2)c(OC)c1,-1,26,0.7,1,1
CCOC(=O)c1ccc(N=CC2=C(O)CC(C)(C)CC2=O)cc1,-4,15,0.8,8,0.9
COCC(=O)N(Cc1ccccc1)c1ccccn1,5,14,0.9,10,0.9
CCCCNc1cc(C)oc(=O)c1C(C)=O,-3,-14,1.1,-12,1.1
CCc1cccc(NC(=O)COc2ccccc2)c1,7,5,1,52*,0.5
